# Reference: PubChem BioAssay (NCI)
# This is part of a sample that, as a whole, favours compounds with a hit. Of some 83,000 tested, about 20% had one in any assay.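 Single-concentration screen, 48 h exposure, 96-well plates. Endpoint: percent growth. Below 10 = active.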 Unmarked numbers belong to inactive results. The source made the active and inactive calls.
# Assays:
# Test in all cases: NCI-60 one-dose screen, 48 h (100 = growth as untreated, 0 = no growth, -100 = all killed)
# NCI-H322M lung = conditions: 10 µM unless noted
# NCI-H522 lung = conditions: 10 µM unless noted
# SNB-19 CNS = conditions: 10 µM unless noted
# U251 CNS = conditions: 10 µM unless noted
# SK-MEL-2 melanoma = conditions: 10 µM unless noted
# EKVX NSCLC = conditions: 10 µM unless noted
# TK-10 renal = conditions: 10 µM unless noted
# ACHN renal = conditions: 10 µM unless noted
# CCRF-CEM leukemia = conditions: 10 µM unless noted
# IGROV1 ovarian = conditions: 10 µM
# HS 578T breast = conditions: 10 µM unless noted
# T-47D breast = conditions: 10 µM unless noted
# MDA-MB-435 melanoma = conditions: 10 µM unless noted
# HCT-116 colon = conditions: 10 µM unless noted
# SK-MEL-5 melanoma = conditions: 10 µM unless noted
# SN12C renal = conditions: 10 µM unless noted
# SR leukemia = conditions: 10 µM
# COLO 205 colon = conditions: 10 µM
# HOP-92 NSCLC = conditions: 10 µM unless noted
SMILES,growth (NCI-H322M lung) [%],growth (NCI-H522 lung),growth (SNB-19 CNS) [%],growth (U251 CNS),growth (SK-MEL-2 melanoma) [%],growth (EKVX NSCLC) [%],growth (TK-10 renal) [%],growth (ACHN renal),growth (CCRF-CEM leukemia) [%],growth (IGROV1 ovarian),growth (HS 578T breast) [%],growth (T-47D breast),growth (MDA-MB-435 melanoma) [%],growth (HCT-116 colon) [%],growth (SK-MEL-5 melanoma) [%],growth (SN12C renal),growth (SR leukemia),growth (COLO 205 colon) [%],growth (HOP-92 NSCLC) [%]
COC(C)(C)CCC[C@H](C)C/C=C/C(C)=C/C(=O)OC(C)C,108,69.1%,109,95.9%,97.1,78.1,96.5,109%,78,99.7%,119,75.7%,97.4,83.6,–,–,–,–,–
CC12CCC(=O)C=C1CCC1C2CCC2(C)C(C(=O)COC(=O)Cc3ccc(N(CCCl)CCCl)cc3)CCC12 (stereo unspecified),180,81.9%,–,75.5%,–,53.1,112,–,26.7,–,82.4,89.2%,96.1,82.4,85,73.2%,-2.48% (active),–,–
c1ccc2nc(OCCN3CC3)ccc2c1,94,47.1%,87,–,96.3,80.7,–,88%,–,35.1%,98.3,–,83.3,25,98.6,79.9%,-13.3% (active),–,–
CC1(C)CC(=O)CC(C)(C)N1N=O,121,–,107,118%,–,112,91.8,103%,–,122%,–,97.3%,112,–,111,106%,109%,96.2,–
Cc1cc(NC(=O)NCCOc2ccc(N3C(N)=NC(N)=NC3(C)C)cc2Cl)ccc1S(=O)(=O)F,43.4,–,51.5,10.7%,51.4,–,35.3,94.2%,18.6,32.5%,–,50%,–,13.9,23.1,7.66% (active),34.8%,35.3,–
CC1(C)N=C(N)N=C(N)N1c1ccc(OCCCCOc2ccc(S(=O)(=O)F)cc2)c(Cl)c1,23.2,5.92% (active),24.4,12%,–,–,11.3,25.2%,16,33.1%,60.3,25.9%,16.8,11.2,–,17.4%,–,–,–
CC(=O)[O][Hg][c]1nc2c(c(=O)n(C)c(=O)n2C)n1C,95.7,–,98.2,–,–,–,110,112%,–,81%,105,88.8%,92.4,99.9,–,–,41.3%,113,–
CN1C(=O)NC(=O)C(N=Nc2ccc(Cl)cc2)C1=O (stereo unspecified),102,81.3%,106,108%,117,96.3,101,–,106,–,114,101%,95.7,93.3,96,103%,100%,–,–
C1CN1c1nc(N2CC2)nc(N2CC2)n1,78.1,-12.1% (active),35.9,7.27% (active),76.9,86.3,78.3,-29.7% (active),15.6,-3.62% (active),72.3,26.7%,63.9,42.6,20.1,51.7%,6.79% (active),–,–
CCOc1cc(C=C(C#N)C#N)cc(Br)c1O,98.1,100%,–,96.5%,102,104,102,106%,102,109%,107,–,101,99.2,105,106%,93.4%,–,–
CNC(=O)Oc1ccccc1,107,–,97,108%,118,–,122,105%,111,116%,–,133%,–,106,97.1,–,99%,104,–
CCCCCN(CCCCC)CC(O)c1ccc(C)c(Cl)c1 (stereo unspecified),102,83.5%,98,92.4%,101,95.2,98.5,92.7%,99,92.2%,102,91.2%,104,82.1,103,101%,92.4%,–,–
COC(=O)C1CC2c3ccccc3C1c1ccccc12 (stereo unspecified),98.8,–,117,101%,103,–,107,97.9%,83.4,96.6%,–,–,107,106,94,–,93.9%,99.8,–
O=C(O)C1[O][Sb][O]C1C(=O)O (stereo unspecified),101,–,110,–,96.5,–,101,106%,–,81.8%,101,89.3%,105,103,86.9,104%,70%,109,–
CCOC(=O)c1cnc(SCc2ccc(Cl)c(Cl)c2)nc1N1CC1,69.7,36.7%,–,49%,66.2,69.7,71.9,44.1%,38,33.7%,59.3,58.6%,10.5,23.5,72.6,58.4%,24.1%,–,–
N#[N+]c1cnc([O-])[nH]c1=O,98.9,14.4%,97.8,98.3%,96.7,114,92.6,94.4%,69.9,–,83.5,101%,106,108,97,–,64.8%,94.2,–
O=C1NC(=O)C(CN2C(=O)C3(c4ccccc42)[C@H](Cl)C(=O)N3c2ccccc2)C(=O)N1 (stereo partly specified),90.6,51.4%,88.6,72.6%,76.6,79.3,121,–,54.4,–,71,38.1%,104,79.9,–,97.4%,15.2%,–,–
CC1(C)N=C(N)N=C(N)N1c1ccc(OCCCCNC(=O)Nc2cccc(S(=O)(=O)F)c2)c(Cl)c1,57.6,–,45.7,15.6%,81.2,–,62,–,23.6,37.9%,–,–,–,16.4,–,7.54% (active),45.8%,50.4,–
COC(=O)C(=[N+]=[N-])C(=O)OC,–,94%,103,–,91.2,–,92.5,94%,61.4,110%,121,109%,100,–,104,98%,100%,–,82.9
NC(=O)NC(=O)CI,119,–,86.3,94.7%,92.1,–,–,84.7%,–,–,94.3,8.8% (active),98.2,36.8,93.9,–,25.9%,–,–
CC1(CF)NC(=O)NC1=O (stereo unspecified),–,122%,97.9,115%,–,104,128,–,95.7,–,108,–,107,103,114,–,115%,114,84.4
CC12CCC3C(CC=C4CC(O)CCC43C)C1C/C(=C\N1CCOCC1)C2=O (stereo unspecified),113,83.3%,110,100%,106,96.1,96,99.6%,94.3,119%,114,96%,–,–,–,102%,98.4%,116,91.3
